Reference: PubChem BioAssay (NCATS)
Where “and” joins values, the source holds several entries; their conditions need not be identical. Equal entries are not always repeated. Values without a mark were called inactive. Records with an inconclusive call do not appear. Calls of active or inactive are those of the source. Unless noted, the call rests on the fitted dose curve; in most records, active means well fitted curve in the direction sought with a large enough effect; inconclusive means small, poorly fitted or top-dose-only effect, or another doubt; inactive means no such curve, though single readings can be large; an effect the other way counts as inactive or inconclusive.

How the values were obtained:
[1] = Cell Viability - BJ (AID 421; calls by dose curve;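 further: potency means the concentration at half of the fitted maximal effect; cells exposed to compound for 40 hours at 37 °C before readout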); conditions: BJ fibroblast viability, qHTS
How it was run: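 Normal human BJ foreskin fibroblasts, 1500/well in complete medium, treated 40 hr at 37 °C. Cellular ATP by CellTiter-Glo luminescence; normalized to DMSO and 100 uM tamoxifen, AC50 from Hill fit.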

[2] = Cell Viability - HepG2 (AID 433; calls by dose curve;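 further: potency means the concentration at half of the fitted maximal effect; potency for ATP loss meaning cytotoxicity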); conditions: qHTS
How it was run: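 Cytotoxicity is scored as loss of intracellular ATP in HepG2 cells exposed to compounds for 40 h. Concentration-response curves, normalized to DMSO and 100 uM tamoxifen, give AC50 values.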

[3] = Cell Viability - N2a (AID 540); conditions: N2a mouse neuroblastoma cell viability; at 92.2 µM (top of the series);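 further: cells exposed to compound for 40 h at 37 °C; plate controls were DMSO alone for no effect and tamoxifen control for full effect; nearly all actives have a fitted effect of over 45% in size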
How it was run: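 Cytotoxicity was scored as loss of cellular ATP in N2a cells, a mouse neuroblastoma line. Compounds are applied in a qHTS concentration series for 40 hr at 37 °C.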

[4] = Cell Viability - NIH 3T3 (AID 541); conditions: NIH 3T3 cell viability, qHTS; activity change, negative = cytotoxicity: at 92.2 µM (top of the series);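 further: plate controls were DMSO alone for no effect and tamoxifen positive control for full effect; nearly all actives have a fitted effect of over 25% in size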
How it was run: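 Cells seeded at 1000/well, rested 5 hr at 37 °C, then dosed and incubated 40 hr at 37 °C. CellTiter-Glo added, 20 min room temperature, luminescence read. AC50 by Hill fit.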

[5] = Cell Viability - HUV-EC-C (AID 542); further: nearly all actives have a fitted effect of over 35% in size; further: potency means the concentration at half of the fitted maximal effect; on activity change, negative = cytotoxicity: on the % scale 0 is the no-effect control and ±100 the full control effect
How it was run: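 Cells were seeded at 1000 per well and incubated 5 hr at 37 °C before compound addition. After 40 hr at 37 °C, CellTiter-Glo reagent was added for 20 min and luminescence read. AC50 values came from Hill-equation modelling.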

[6] = Cell Viability - Renal Proximal Tubule (AID 545); conditions: renal proximal tubule cells viability; at 91.7 µM (top of the series), primary cells of rat origin unless noted;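 further: 0% = DMSO only and -100% = 100 µM tamoxifen; nearly all actives have a fitted effect of over 40% in size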
How it was run: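 Cytotoxicity is scored as a concentration-dependent drop in cellular ATP in primary rat renal proximal tubule cells exposed for 40 hr. AC50 derives from Hill modelling.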

[7] = Cellular Toxicity (caspase-3) HepG2 (AID 654);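 further: cells exposed to compound for 16 hours before reading; 0% = DMSO alone and 100% = caspase signal from 100 µM tamoxifen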
How it was run: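 Caspase 3/7 activation in HepG2 is measured as rising luminescence after a 16 hr treatment at 37 °C. Values are scaled between DMSO basal and 100 uM tamoxifen, and AC50 is fitted with the Hill equation.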

[8] = Cellular Toxicity (caspase-3) BJ (AID 658)
How it was run: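 qHTS, BJ fibroblasts, 1000 cells/well; 5 hr preincubation, 16 hr compound, 37 °C; Caspase-Glo 3/7 reagent, 1 hr RT; luminescence. DMSO = 0%, 10 uM staurosporine = 100%. Hill-equation AC50.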

[9] = Cellular Toxicity (caspase-3) MRC-5 (AID 659)
How it was run: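 MRC-5 fibroblasts, 1500/well; 16 h cpd, 37 °C; Caspase-Glo 3/7, 1 h RT; lumi read. Norm: DMSO = 0%, 10 uM staurosporine = 100%. Hill-fit AC50 from qHTS conc-response.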

[10] = Cellular Toxicity (caspase-3) Mesangial (AID 660);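 further: combined caspase 3 and 7 activity read by Caspase-Glo luminescence; cells exposed to compound for 16 h before the caspase read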
How it was run: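 Seed cells derived from normal human renal glomeruli, incubate 5 h, add compounds across concentrations and incubate 16 h at 37 °C. Caspase 3/7 activation is then quantified by luciferase light, with AC50 derived by Hill modeling.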

[11] = Cellular Toxicity (caspase-3) H-4-II-E (AID 663);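 further: cells exposed to compound for 16 hr before readout; 0% = DMSO basal and 100% = 100 µM tamoxifen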
How it was run: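 H-4-II-E rat hepatoma, 1500 cells/well, 5 hr settle at 37 °C; compound 16 hr, 37 °C, complete medium; Caspase-Glo 3/7, 20 min RT; luminescence. DMSO = 0%, 100 uM tamoxifen = 100%; Hill-equation AC50.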

[12] = Cellular Toxicity (caspase-3) N2a (AID 665); conditions: N2a cells, luminescence, normalized: DMSO 0%, 10 µM staurosporine 100%; at 92.2 µM (top of the series);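 further: compound exposure lasted 16 h at 37 °C before readout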
How it was run: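 Caspase-3/7 activation, measured as increased luminescence from aminoluciferin release, is quantified in mouse N2a cells exposed to compounds for 16 h. Values are normalized to DMSO and 10 uM staurosporine, with AC50 derived by Hill modelling.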

[13] = Cellular Toxicity (caspase-3) NIH 3T3 (AID 666);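 further: caspase signal read after 16 h compound exposure; 0% = DMSO basal and 100% = 100 µM tamoxifen stimulation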
How it was run: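 Cells were plated at 1000 per well and incubated 5 hr at 37°C, then compound was added for 16 hr. Caspase-Glo 3/7 reagent followed for 20 min at room temperature before luminescence was read.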

[14] = Cellular Toxicity (caspase-3) Renal Proximal Tubule (AID 667); conditions: renal proximal tubule cells; at 91.7 µM (top of the series), primary cells freshly taken from rat, solvent-only wells 0%, staurosporine 100% unless noted;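 further: cells exposed to compound for 16 hours at 37 °C before detection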
How it was run: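 In qHTS format, rat primary proximal tubule cells seeded at 1000 per well are exposed to compounds for 16 hours at 37 °C. An increase in Caspase-Glo 3/7 luminescence indicates caspase activation.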

[15] = qHTS assay for small molecule activators of the nuclear factor-kappa B (NF-kB) signaling pathway (AID 651749; active means well fitted activation curve with a large enough effect in the signal ratio; the % refers to the signal ratio; further: % of control where 0% means no effect); conditions: NF-kB-bla ME-180 cells, beta-lactamase FRET ratio, 16 h; activation: hits give high values
How it was run: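 In this qHTS format, compounds acting as activators increase NF-kB-driven beta-lactamase in ME-180 cells, measured as disrupted FRET after 16 hr exposure at 37C and 5% CO2.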

[16] = molecular target: Tumor necrosis factor (Homo sapiens) (UniProt P01375); test: qHTS assay to identify small molecules that stimulate Tumor Necrosis Factor-alpha (TNF-alpha) secretion (AID 651757; active means well fitted curve in the direction sought with a large enough effect in the signal ratio; the % refers to the signal ratio; further: 0% is about no effect)
Chain of Tumor necrosis factor (Homo sapiens) (P01375 whole entry, looked up): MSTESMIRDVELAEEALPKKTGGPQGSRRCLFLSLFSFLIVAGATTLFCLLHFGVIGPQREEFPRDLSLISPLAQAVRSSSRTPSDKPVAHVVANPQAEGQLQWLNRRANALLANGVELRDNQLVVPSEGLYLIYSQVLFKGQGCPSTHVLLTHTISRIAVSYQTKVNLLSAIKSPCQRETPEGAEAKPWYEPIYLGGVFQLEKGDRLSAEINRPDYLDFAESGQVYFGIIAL
How it was run: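 Human monocytic THP-1 cells are plated, treated with compound and held at 37 C for 17 hrs. Labeled anti-TNF-alpha antibody mixture is then added; after 3 hr at room temperature, TR-FRET signal reports secreted TNF-alpha.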

[17] = qHTS assay for small molecule agonists of the antioxidant response element (ARE) signaling pathway measured by Nrf2-dependant transcriptional activity - cell viability counter screen (AID 720653; active means well fitted curve in the direction sought with a large enough effect in the repeat runs; an effect the other way counts as inactive or inconclusive; further: on the % scale 0 is the no-effect control and ±100 the full control effect); conditions: ARE-bla HepG2 viability, CellTiter-Glo ATP luminescence, 16 h; hits give low values
How it was run: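 ARE-bla HepG2 cells treated with compounds for 16 h at 37C; this counter screen measures viability as intracellular ATP by CellTiter-Glo luminescence after 30 min at room temperature.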

[18] = qHTS assay for cell viability of HEK293 cells (AID 743288); conditions: ATP luminescence (CellTiter-Glo), 18 h; max response: hits give low values; further: on the % scale 0 is the no-effect control and ±100 the full control effect; nearly all actives have a fitted effect of over 50% in size
How it was run: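 Quantitative high-throughput screen: compounds were pinned onto parental HEK293 cells (2,000 per well) after a minimum 5 h settling at 37 C, incubated 18 h at 37 C, and intracellular ATP measured by luciferase luminescence.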

[19] = qHTS assay for cell viability of the p53RE-bla HCT-116 cell line (AID 743292); further: on the % scale 0 is the no-effect control and ±100 the full control effect; nearly all actives have a fitted effect of over 55% in size
How it was run: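 Compound-exposed HCT-116 (p53RE-bla) cells, 4,000 per well, were kept 16 h at 37 C following a 5 h preincubation. Cell number was estimated from total ATP by CellTiter-Glo luminescence read after 30 min at room temperature.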

SMILES | Potency [1] | Potency [2] | activity change, negative = cytotoxicity [3] | activity change, negative = cytotoxicity [4] | Potency [5] | activity change, negative = cytotoxicity [6] | outcome [7] | outcome [8] | outcome [9] | outcome [10] | outcome [11] | caspase-3 activation [12] | outcome [13] | caspase-3 activation [14] | activation [15] | outcome [16] | max response [17] | max response [18] | Potency [19]
C=CCc1ccc(OC)cc1 | > 92 µM | > 92 µM | -8.37% | 3.06% | inactive | -9.51% [at 91.7 µM] | inactive | inactive | inactive | inactive | inactive | 0.258% | inactive | 1.25% [at 91.7 µM] | -0.38% | inactive | 2.85% | 2.04% | inactive
CCc1cccc(CC)c1N(COC)C(=O)CCl | – | > 92 µM | -5.69% | -147% (active) | 50.1 µM (active) | – | inactive | inactive | inactive | inactive | inactive | 4.56% | inactive | 1.3% | -1.33% and -2.4% | inactive | 6.28% and -3.56% | -15.4% and -21.3% | inactive
CCOCN(C(=O)CCl)c1c(C)cccc1CC | 22.8 µM (active) | – | 4.55% | -155% (active) | 25.1 µM (active) | -103% (active) | inactive | inactive | inactive | inactive | inactive | -0.109% | inactive | 0.858% | -2.07% and -2.02% | inactive | -15.8% and -13.8% | -18.2% and -18.7% | inactive
CCNc1nc(Cl)nc(NC(C)C)n1 | > 92 µM | > 92 µM | -4.9% | -18.4% | inactive | -6.93% [at 91.7 µM] | inactive | inactive | inactive | inactive | inactive | -0.492% | inactive | -3.87% [at 91.7 µM] | -0.0541% and -0.0593% | inactive | 5.56% and -9% | 2.61% and -2.5% | inactive
COP(=S)(OC)Oc1ccc([N+](=O)[O-])cc1 | > 92 µM | > 92 µM | -21.2% | -18.8% | inactive | -3.77% [at 91.7 µM] | inactive | inactive | inactive | inactive | inactive | -2.62% | inactive | -6.77% [at 91.7 µM] | -0.601% | inactive | 0.527% and -8.08% | -1.38% and -0.0798% | inactive
